# Measured values: paper PMC7826789 (International Journal of Molecular Sciences, 2021)
# Legend:
# Conditions in all cases: Compound Concentration (nM):1000
# [1] = system: T1, DLK
# T1 construct: gene MAP3K12
# [2] = system: T2, DMPK2
# T2 construct: gene CDC42BPG
# [3] = system: DMPK
# [4] = system: T3, DRAK1
# T3 construct: gene STK17A
# [5] = system: T4, DRAK2
# T4 construct: gene STK17B
# [6] = system: DYRK1A
# [7] = system: DYRK1B
# [8] = system: DYRK2
# [9] = system: EGFR(E746-A750del)
# [10] = system: EGFR(G719C)
# [11] = system: EGFR(G719S)
# [12] = system: EGFR(L747-E749del, A750P)
# [13] = system: EGFR(L747-S752del, P753S)
# [14] = system: EGFR(L747-T751del,Sins)
# [15] = system: EGFR(L858R)
# [16] = system: EGFR(L858R,T790M)
# [17] = system: EGFR(L861Q)
# [18] = system: EGFR(S752-I759del)
# [19] = system: EGFR(T790M)
# [20] = system: EGFR
# 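Note: KINOMEscan scanMAX binding as percent activity remaining versus control; lower means stronger binding.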
SMILES,Percent Control [1],Percent Control [2],Percent Control [3],Percent Control [4],Percent Control [5],Percent Control [6],Percent Control [7],Percent Control [8],Percent Control [9],Percent Control [10],Percent Control [11],Percent Control [12],Percent Control [13],Percent Control [14],Percent Control [15],Percent Control [16],Percent Control [17],Percent Control [18],Percent Control [19],Percent Control [20]
CN(C)c1cc2c(Nc3ccc4c(cnn4Cc4ccccc4)c3)ncnc2cn1 [GW282974X],82%,48%,95%,69%,100%,93%,100%,73%,,,,,,,,,,,,
COc1ccc(COc2ccc(Cc3cnc(N)nc3N)cc2OC)cc1 [GW632580X],97%,100%,100%,100%,100%,88%,100%,81%,100%,85%,61%,100%,75%,99%,86%,98%,61%,85%,69%,92%
Cl.O=S1CCN(Cc2ccc(-c3ccc4ncnc(Nc5ccc(OCc6ccccc6)c(F)c5)c4c3)o2)CC1 [GW576924A],90%,100%,100%,100%,100%,100%,100%,91%,14%,0%,2.2%,1.3%,5.9%,42%,0.3%,100%,0%,1.4%,46%,0.5%
COC(=O)Nc1nc2ccc(Oc3ccc(NC(=O)Nc4cc(C(F)(F)F)ccc4F)cc3)cc2s1.Cl [GW693917A],64%,73%,100%,100%,99%,82%,100%,62%,88%,98%,83%,86%,95%,100%,78%,95%,100%,100%,68%,90%
CN(C)CCNC(=O)Nc1ccc(N(C)c2ccnc(Nc3ccc(CS(C)(=O)=O)cc3)n2)cc1.Cl [GW830900A],67%,91%,100%,100%,100%,100%,100%,85%,92%,96%,97%,73%,79%,100%,83%,60%,100%,100%,64%,95%
Cl.O=C(Nc1ccc(Oc2ccc3[nH]c(NC(=O)c4ccco4)nc3c2)cc1)Nc1cc(C(F)(F)F)ccc1F [GW683134A],86%,82%,100%,100%,100%,100%,93%,83%,92%,100%,92%,69%,78%,100%,91%,100%,89%,97%,84%,92%
COc1ccc2cc(-c3c(-c4ccncc4)nc(-c4ccc(S(C)(=O)=O)cc4C)n3C)ccc2c1 [SB-633825],84%,41%,100%,93%,79%,77%,100%,70%,57%,66%,84%,78%,70%,70%,63%,38%,41%,93%,40%,74%
C/C(Nc1ccc(S(N)(=O)=O)cc1)=C1/C(=O)Nc2ccccc21 [GW335962X],73%,97%,99%,100%,97%,77%,93%,46%,100%,91%,63%,93%,82%,100%,100%,95%,68%,100%,74%,100%
Nc1ncnc2occ(-c3ccc(NC(=O)Nc4cc(C(F)(F)F)ccc4F)cc3)c12 [GW770249X],90%,96%,100%,100%,96%,100%,100%,86%,91%,89%,87%,88%,93%,100%,100%,96%,79%,89%,80%,100%
COc1cc(N2CCN(C(C)C)CC2)ccc1Nc1nc(Nc2ccc(F)cc2C(=O)NC[C@@H](O)CO)c2cc[nH]c2n1 [GSK1392956A],77%,75%,100%,87%,93%,53%,75%,24%,74%,94%,87%,83%,71%,94%,73%,7.6%,60%,86%,4.4%,76%
CC(C)COC(=O)c1ccc2c(c1)/C(=C/Nc1ccc(S(N)(=O)=O)cc1)C(=O)N2 [GW416981X],14%,100%,100%,0.3%,5.5%,26%,45%,18%,82%,4.6%,32%,62%,48%,60%,15%,100%,8.8%,100%,95%,13%
COc1ccc2c(-c3ccnc(Nc4cccc(OC(F)(F)F)c4)n3)cnn2n1 [GW810372X],92%,100%,100%,81%,100%,35%,13%,45%,99%,97%,73%,100%,98%,100%,100%,100%,75%,100%,82%,100%
CCc1ccc(Oc2nccc(-c3c(-c4ccc(F)cc4)ncn3C3CCNCC3)n2)cc1 [SB-242719],100%,2.1%,100%,77%,55%,95%,98%,76%,46%,69%,61%,48%,91%,71%,49%,73%,58%,85%,52%,48%
CCn1c(-c2nonc2N)nc2c(C#CC(C)(C)O)nc(OCCNC)cc21.Cl [GSK949675],86%,100%,100%,100%,100%,70%,100%,87%,97%,100%,100%,92%,100%,100%,100%,100%,100%,100%,85%,96%
CC1=C(C(=O)Nc2ccc3[nH]ncc3c2)C(c2ccc(Cl)c(Cl)c2)CC(=O)N1 (stereo not shown) [GSK299115A],77%,82%,100%,100%,84%,70%,59%,68%,98%,66%,100%,100%,97%,100%,100%,65%,86%,89%,77%,100%
C[C@@H](Oc1cc(-n2cnc3ccc(OC4CCN(C)CC4)cc32)sc1C(N)=O)c1ccccc1Cl [GSK579289A],78%,100%,80%,100%,93%,100%,100%,49%,92%,81%,59%,58%,100%,100%,79%,85%,64%,66%,62%,75%
O=C1Nc2ccc(C(=O)c3ccco3)cc2C1=Cc1cc(Cl)c(O)c(Cl)c1 [GW406108X],42%,100%,100%,80%,32%,0.4%,1.9%,41%,86%,73%,58%,100%,94%,91%,100%,92%,57%,81%,77%,100%
COc1cc(C=NNc2ncnc3c2cnn3-c2ccccc2)ccc1O [GW513184X],96%,100%,100%,83%,71%,53%,66%,28%,26%,58%,44%,46%,33%,64%,96%,76%,62%,64%,82%,100%
NS(=O)(=O)c1ccc(N/N=C2\C(=O)Nc3ccc(Cl)cc32)cc1 [GW280670X],96%,100%,100%,100%,100%,100%,100%,93%,100%,100%,100%,100%,100%,100%,100%,100%,87%,87%,100%,100%
COc1cc(/C=N/Nc2ncnc3[nH]ncc23)ccc1O [GW578748X],71%,100%,100%,7%,9.9%,12%,69%,2.5%,90%,52%,62%,78%,100%,78%,90%,72%,64%,86%,48%,75%
